# Assays:
# Experiment in all cases: DAPPL (digital affinity profiling via proximity ligation, sequencing); 10 mM Tris-HCl pH 7.5, 50 mM NaCl, 1 mM DTT, 4% glycerol, room temperature, 30 min; GST-TFs on glutathione beads, 16-mer random dsDNA library, 0.1% formaldehyde crosslink after washing; high values mean tight binding
# FLI1 = target: T1, FLI1 (Homo sapiens, UniProt Q01543 1-452); conditions: protein: recombinant; tags: N-terminal GST; dsDNA, one strand shown
# T1 sequence: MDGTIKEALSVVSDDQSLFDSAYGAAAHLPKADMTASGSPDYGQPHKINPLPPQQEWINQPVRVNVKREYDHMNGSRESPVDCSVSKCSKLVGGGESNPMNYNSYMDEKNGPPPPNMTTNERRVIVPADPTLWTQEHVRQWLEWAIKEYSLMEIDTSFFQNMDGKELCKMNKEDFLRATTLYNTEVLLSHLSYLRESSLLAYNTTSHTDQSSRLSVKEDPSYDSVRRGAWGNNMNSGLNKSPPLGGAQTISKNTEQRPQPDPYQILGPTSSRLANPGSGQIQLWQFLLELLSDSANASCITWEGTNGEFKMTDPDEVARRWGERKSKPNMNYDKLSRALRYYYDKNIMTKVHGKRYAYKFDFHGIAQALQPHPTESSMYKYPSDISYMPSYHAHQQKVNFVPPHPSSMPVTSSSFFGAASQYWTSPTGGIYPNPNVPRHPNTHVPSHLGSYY
# Procedure, shortened: (§1)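 GST fusions of human transcription factors were expressed in yeast and captured with glutathione beads. Once given DNA barcodes and pooled alongside a tag-only sample, they were incubated for 30 min at room temperature with 200 nmole of a random double-stranded 16-mer DNA library in Tris/NaCl/DTT/glycerol buffer, then washed, crosslinked (0.1% formaldehyde), proximity-ligated, PCR-amplified and sequenced on an Illumina NextSeq500. The binding signal of each hexamer is its read frequency for a factor divided by its frequency for the tag-only sample.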
# ELK1 = target: T2, ELK1 (Homo sapiens, UniProt P19419 1-428); conditions: protein: recombinant; tags: N-terminal GST; dsDNA, one strand shown
# T2 sequence: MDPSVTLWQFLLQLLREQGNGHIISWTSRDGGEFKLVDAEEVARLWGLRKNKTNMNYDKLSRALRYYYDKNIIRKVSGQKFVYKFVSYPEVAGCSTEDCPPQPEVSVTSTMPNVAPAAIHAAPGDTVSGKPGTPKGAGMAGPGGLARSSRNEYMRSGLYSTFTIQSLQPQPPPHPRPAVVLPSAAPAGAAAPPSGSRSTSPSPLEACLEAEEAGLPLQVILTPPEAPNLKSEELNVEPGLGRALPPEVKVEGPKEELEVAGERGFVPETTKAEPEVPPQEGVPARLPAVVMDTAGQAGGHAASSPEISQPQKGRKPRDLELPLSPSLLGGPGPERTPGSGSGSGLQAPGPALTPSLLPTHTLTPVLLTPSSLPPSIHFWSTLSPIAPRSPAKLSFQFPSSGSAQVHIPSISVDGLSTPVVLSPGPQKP
# Procedure, shortened: as §1
# GABPA = target: T3, GABPA (Homo sapiens, UniProt Q06546 1-454); conditions: protein: recombinant; tags: N-terminal GST; dsDNA, one strand shown
# T3 sequence: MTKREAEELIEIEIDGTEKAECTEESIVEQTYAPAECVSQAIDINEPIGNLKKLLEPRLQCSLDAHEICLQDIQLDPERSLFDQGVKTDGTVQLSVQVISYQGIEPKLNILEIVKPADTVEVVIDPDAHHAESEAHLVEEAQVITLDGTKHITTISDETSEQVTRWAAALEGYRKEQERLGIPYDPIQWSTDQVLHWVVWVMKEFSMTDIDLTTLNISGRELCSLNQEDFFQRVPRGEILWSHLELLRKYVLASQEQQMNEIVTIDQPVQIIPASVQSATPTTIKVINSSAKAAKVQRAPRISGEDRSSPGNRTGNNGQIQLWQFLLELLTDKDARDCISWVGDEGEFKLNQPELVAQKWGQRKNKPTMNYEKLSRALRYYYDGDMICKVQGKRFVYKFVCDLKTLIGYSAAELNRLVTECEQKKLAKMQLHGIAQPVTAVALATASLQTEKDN
# Procedure, shortened: as §1
# ERG = target: T4, ERG (Homo sapiens, UniProt P11308 1-479); conditions: protein: recombinant; tags: N-terminal GST; dsDNA, one strand shown
# T4 sequence: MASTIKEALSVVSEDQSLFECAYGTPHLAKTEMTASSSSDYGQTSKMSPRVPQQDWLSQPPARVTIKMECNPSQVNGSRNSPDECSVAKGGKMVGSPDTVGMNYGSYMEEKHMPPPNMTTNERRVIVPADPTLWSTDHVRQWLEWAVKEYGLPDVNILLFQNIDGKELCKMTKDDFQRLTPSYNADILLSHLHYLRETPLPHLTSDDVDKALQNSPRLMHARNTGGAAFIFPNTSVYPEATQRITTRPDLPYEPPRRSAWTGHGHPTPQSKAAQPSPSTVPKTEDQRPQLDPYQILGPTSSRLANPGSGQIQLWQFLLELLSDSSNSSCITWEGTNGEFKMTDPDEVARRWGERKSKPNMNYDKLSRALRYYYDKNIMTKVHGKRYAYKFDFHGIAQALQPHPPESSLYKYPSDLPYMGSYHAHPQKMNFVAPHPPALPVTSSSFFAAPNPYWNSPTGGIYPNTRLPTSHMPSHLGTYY
# Procedure, shortened: as §1
# ELF1 = ELF1 (Homo sapiens, UniProt P32519 1-619); conditions: protein: recombinant; tags: N-terminal GST; dsDNA, one strand shown
# Chain of ELF1 (P32519 whole entry): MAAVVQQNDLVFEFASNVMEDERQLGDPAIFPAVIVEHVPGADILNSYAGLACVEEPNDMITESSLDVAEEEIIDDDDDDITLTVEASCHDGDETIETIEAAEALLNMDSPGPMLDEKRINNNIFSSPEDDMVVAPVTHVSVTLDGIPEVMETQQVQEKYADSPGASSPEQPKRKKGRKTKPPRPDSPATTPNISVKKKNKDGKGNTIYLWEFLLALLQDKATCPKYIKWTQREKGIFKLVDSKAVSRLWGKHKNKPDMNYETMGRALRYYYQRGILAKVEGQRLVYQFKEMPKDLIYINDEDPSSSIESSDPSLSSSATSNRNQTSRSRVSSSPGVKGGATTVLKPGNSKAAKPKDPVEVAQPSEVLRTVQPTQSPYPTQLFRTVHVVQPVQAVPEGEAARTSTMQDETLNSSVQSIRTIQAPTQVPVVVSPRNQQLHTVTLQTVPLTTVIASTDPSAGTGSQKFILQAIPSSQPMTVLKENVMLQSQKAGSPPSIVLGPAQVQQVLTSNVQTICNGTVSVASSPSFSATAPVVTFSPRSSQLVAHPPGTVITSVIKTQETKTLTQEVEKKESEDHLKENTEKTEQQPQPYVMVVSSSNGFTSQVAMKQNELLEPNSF
# Procedure, shortened: as §1
# EHF = target: T5, EHF (Homo sapiens, UniProt Q9NZC4 1-300); conditions: protein: recombinant; tags: N-terminal GST; dsDNA, one strand shown
# T5 sequence: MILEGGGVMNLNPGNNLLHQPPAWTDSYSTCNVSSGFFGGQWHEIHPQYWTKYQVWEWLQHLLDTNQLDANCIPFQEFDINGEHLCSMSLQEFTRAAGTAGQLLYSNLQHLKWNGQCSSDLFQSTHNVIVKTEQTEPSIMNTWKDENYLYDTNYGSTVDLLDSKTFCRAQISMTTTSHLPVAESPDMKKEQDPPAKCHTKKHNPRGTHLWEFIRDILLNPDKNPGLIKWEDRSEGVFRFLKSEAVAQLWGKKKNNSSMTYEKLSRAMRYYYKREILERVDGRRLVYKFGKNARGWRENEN
# Procedure, shortened: as §1
# SPI1 = SPI1 (Homo sapiens, UniProt P17947 1-270); conditions: protein: recombinant; tags: N-terminal GST; dsDNA, one strand shown
# Procedure, shortened: as §1
# SPIB = SPIB (Homo sapiens, UniProt Q01892 1-262); conditions: protein: recombinant; tags: N-terminal GST; dsDNA, one strand shown
# Chain of SPIB (Q01892 whole entry): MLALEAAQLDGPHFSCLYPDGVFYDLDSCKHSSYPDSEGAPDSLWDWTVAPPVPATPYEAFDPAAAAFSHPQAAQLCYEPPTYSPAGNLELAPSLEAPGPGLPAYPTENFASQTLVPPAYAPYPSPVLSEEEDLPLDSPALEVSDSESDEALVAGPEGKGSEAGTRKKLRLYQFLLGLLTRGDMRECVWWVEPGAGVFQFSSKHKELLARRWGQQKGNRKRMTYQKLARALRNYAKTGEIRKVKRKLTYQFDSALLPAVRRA
# Procedure, shortened: as §1
# ELK3 = target: T6, ELK3 (Homo sapiens, UniProt P41970 1-407); conditions: protein: recombinant; tags: N-terminal GST; dsDNA, one strand shown
# T6 sequence: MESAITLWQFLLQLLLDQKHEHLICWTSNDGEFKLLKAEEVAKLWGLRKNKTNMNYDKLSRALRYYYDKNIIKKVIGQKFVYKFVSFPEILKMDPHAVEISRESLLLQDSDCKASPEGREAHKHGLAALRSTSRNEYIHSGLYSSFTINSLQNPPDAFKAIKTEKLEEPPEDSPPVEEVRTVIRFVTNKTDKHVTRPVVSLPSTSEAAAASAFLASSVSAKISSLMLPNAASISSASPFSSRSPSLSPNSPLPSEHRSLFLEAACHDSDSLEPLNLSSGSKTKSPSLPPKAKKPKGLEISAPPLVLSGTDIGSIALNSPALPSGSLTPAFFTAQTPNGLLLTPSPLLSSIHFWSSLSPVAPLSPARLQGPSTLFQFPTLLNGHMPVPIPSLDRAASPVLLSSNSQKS
# Procedure, shortened: as §1
# FEV = target: T7, FEV (Homo sapiens, UniProt Q99581 1-238); conditions: protein: recombinant; tags: N-terminal GST; dsDNA, one strand shown
# T7 sequence: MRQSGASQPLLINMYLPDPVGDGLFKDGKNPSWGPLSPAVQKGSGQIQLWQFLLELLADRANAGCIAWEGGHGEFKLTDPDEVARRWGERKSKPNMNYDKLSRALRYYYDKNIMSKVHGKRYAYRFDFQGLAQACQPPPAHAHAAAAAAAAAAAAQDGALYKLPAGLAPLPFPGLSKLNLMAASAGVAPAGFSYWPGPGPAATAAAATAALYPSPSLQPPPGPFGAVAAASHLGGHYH
# Procedure, shortened: as §1
# ETV5 = ETV5 (Homo sapiens, UniProt P41161 1-510); conditions: protein: recombinant; tags: N-terminal GST; dsDNA, one strand shown
# Chain of ETV5 (P41161 whole entry): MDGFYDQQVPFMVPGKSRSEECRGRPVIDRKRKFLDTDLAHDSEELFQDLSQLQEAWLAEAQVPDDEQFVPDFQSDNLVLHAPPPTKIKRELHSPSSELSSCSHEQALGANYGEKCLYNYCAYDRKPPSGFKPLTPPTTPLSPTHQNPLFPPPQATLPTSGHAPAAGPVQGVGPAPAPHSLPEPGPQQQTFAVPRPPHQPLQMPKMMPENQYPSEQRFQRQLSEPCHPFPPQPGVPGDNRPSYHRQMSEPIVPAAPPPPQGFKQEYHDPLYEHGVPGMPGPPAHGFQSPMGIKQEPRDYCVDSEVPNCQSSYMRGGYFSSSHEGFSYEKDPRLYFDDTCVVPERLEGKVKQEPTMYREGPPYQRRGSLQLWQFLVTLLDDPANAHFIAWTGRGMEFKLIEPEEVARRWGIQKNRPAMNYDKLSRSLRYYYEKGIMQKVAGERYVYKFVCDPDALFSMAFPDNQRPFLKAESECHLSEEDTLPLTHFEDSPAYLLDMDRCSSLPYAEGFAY
# Procedure, shortened: as §1
# HSF1 = HSF1 (Homo sapiens, UniProt Q00613 1-529); conditions: protein: recombinant; tags: N-terminal GST; chain copies: 3; dsDNA, one strand shown
# Chain of HSF1 (Q00613 whole entry): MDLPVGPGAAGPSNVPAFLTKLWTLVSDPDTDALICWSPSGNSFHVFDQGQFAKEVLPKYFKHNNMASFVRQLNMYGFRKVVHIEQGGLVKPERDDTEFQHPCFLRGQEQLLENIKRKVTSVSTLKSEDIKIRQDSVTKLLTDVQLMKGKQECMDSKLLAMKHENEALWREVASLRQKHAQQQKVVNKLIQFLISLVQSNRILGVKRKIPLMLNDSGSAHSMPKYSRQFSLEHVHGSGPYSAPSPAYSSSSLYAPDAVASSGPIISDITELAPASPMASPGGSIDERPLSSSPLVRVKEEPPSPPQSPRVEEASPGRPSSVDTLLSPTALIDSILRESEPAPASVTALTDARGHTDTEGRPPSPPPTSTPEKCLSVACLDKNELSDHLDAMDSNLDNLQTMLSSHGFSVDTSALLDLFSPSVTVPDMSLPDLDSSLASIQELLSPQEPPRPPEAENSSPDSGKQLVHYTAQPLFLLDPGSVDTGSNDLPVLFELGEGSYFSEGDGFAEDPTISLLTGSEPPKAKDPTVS
# Procedure, shortened: as §1
# SPIC = target: T8, SPIC (Homo sapiens, UniProt Q8N5J4 1-248); conditions: protein: recombinant; tags: N-terminal GST; dsDNA, one strand shown
# T8 sequence: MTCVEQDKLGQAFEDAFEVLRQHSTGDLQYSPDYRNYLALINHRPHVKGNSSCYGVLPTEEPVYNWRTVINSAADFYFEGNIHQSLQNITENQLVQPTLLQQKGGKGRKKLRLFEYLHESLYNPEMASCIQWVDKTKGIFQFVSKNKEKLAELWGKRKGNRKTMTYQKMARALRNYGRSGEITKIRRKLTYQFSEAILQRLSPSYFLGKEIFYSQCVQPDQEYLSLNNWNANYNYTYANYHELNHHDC
# Procedure, shortened: as §1
# ELF4 = ELF4 (Homo sapiens, UniProt Q99607 1-663); conditions: protein: recombinant; tags: N-terminal GST; dsDNA, one strand shown
# Chain of ELF4 (Q99607 whole entry): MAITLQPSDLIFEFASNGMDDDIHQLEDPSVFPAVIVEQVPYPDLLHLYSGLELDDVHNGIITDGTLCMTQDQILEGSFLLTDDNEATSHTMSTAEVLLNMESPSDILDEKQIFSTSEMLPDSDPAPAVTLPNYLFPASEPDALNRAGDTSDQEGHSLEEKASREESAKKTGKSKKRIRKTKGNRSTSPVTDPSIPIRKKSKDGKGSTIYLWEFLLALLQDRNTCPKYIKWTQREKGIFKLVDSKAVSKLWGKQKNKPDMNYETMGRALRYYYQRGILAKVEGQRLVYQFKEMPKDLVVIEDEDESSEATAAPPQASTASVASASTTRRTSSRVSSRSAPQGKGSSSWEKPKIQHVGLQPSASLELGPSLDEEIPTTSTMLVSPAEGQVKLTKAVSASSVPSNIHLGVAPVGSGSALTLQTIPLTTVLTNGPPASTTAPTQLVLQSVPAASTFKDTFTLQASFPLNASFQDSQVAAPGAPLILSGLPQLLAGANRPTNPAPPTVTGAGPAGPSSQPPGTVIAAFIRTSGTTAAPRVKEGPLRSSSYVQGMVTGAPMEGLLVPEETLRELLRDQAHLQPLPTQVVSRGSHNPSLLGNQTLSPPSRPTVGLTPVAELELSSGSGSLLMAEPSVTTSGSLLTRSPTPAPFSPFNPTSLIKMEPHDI
# Procedure, shortened: as §1
# ELK4 = target: T9, ELK4 (Homo sapiens, UniProt P28324-2 1-405); conditions: protein: recombinant; tags: N-terminal GST; dsDNA, one strand shown
# T9 sequence: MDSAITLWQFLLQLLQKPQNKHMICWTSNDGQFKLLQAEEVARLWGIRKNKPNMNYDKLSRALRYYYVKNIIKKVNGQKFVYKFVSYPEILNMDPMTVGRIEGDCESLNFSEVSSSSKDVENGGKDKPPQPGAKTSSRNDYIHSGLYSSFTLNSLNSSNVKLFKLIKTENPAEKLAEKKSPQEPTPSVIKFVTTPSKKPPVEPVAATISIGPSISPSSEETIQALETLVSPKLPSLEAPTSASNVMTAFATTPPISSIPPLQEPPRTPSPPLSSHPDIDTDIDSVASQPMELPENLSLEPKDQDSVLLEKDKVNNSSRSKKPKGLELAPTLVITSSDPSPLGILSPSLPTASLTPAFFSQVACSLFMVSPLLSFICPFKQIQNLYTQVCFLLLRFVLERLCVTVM
# Procedure, shortened: as §1
# ETV2 = target: T10, ETV2 (Homo sapiens, UniProt O00321 1-342); conditions: protein: recombinant; tags: N-terminal GST; dsDNA, one strand shown
# T10 sequence: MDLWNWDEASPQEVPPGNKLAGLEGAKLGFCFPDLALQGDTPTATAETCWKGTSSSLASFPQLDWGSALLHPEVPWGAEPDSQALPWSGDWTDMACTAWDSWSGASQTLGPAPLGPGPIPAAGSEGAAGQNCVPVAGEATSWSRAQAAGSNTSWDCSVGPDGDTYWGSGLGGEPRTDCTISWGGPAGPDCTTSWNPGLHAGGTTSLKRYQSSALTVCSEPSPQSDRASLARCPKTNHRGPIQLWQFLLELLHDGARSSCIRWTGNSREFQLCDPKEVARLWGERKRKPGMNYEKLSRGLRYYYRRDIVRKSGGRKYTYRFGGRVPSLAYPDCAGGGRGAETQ
# Procedure, shortened: as §1
# ELF3 = target: T11, ELF3 (Homo sapiens, UniProt P78545 1-371); conditions: protein: recombinant; tags: N-terminal GST; dsDNA, one strand shown
# T11 sequence: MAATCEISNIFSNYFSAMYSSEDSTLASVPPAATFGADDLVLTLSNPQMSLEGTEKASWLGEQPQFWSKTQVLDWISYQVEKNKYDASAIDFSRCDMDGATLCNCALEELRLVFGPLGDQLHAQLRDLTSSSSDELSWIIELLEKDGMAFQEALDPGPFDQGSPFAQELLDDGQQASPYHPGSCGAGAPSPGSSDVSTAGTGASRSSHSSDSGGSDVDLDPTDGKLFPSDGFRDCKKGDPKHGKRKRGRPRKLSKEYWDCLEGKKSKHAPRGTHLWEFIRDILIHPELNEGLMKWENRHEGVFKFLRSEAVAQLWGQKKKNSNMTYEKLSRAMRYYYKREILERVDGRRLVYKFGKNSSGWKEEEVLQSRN
# Procedure, shortened: as §1
# ETV1 = ETV1 (Homo sapiens, UniProt P50549 1-477); conditions: protein: recombinant; tags: N-terminal GST; dsDNA, one strand shown
# Chain of ETV1 (P50549 whole entry): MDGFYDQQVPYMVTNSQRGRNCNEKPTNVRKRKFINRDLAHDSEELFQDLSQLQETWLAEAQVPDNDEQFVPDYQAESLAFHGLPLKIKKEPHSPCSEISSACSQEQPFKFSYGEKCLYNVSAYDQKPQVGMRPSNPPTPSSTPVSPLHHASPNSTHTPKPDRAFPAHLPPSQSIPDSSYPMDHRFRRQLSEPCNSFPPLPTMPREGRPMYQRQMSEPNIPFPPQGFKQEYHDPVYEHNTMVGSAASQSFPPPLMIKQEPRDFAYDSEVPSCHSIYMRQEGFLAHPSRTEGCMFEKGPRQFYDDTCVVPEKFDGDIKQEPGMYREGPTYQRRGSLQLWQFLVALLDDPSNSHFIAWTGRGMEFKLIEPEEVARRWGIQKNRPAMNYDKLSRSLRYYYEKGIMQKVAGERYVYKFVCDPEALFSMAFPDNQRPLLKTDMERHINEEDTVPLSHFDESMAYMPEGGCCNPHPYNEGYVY
# Procedure, shortened: as §1
sequence,measurement,setting,value
TGTACG,binding signal,FLI1,"1.18 fold enrichment (6-mer frequency, TF over GST control)"
same,binding signal,ELK1,"1.23 fold enrichment (6-mer frequency, TF over GST control)"
same,binding signal,GABPA,"1.08 fold enrichment (6-mer frequency, TF over GST control)"
same,binding signal,ERG,"1.15 fold enrichment (6-mer frequency, TF over GST control)"
same,binding signal,ELF1,"1.11 fold enrichment (6-mer frequency, TF over GST control)"
same,binding signal,EHF,"1.12 fold enrichment (6-mer frequency, TF over GST control)"
same,binding signal,SPI1,"1.19 fold enrichment (6-mer frequency, TF over GST control)"
same,binding signal,SPIB,"1.1 fold enrichment (6-mer frequency, TF over GST control)"
same,binding signal,ELK3,"1.23 fold enrichment (6-mer frequency, TF over GST control)"
same,binding signal,FEV,"1.2 fold enrichment (6-mer frequency, TF over GST control)"
same,binding signal,ETV5,"1.23 fold enrichment (6-mer frequency, TF over GST control)"
same,binding signal,HSF1,"1.01 fold enrichment (6-mer frequency, TF over GST control)"
same,binding signal,SPIC,"1.23 fold enrichment (6-mer frequency, TF over GST control)"
same,binding signal,ELF4,"1.2 fold enrichment (6-mer frequency, TF over GST control)"
same,binding signal,ELK4,"1.34 fold enrichment (6-mer frequency, TF over GST control)"
same,binding signal,ETV2,"1.13 fold enrichment (6-mer frequency, TF over GST control)"
same,binding signal,ELF3,"1.13 fold enrichment (6-mer frequency, TF over GST control)"
same,binding signal,ETV1,"1.24 fold enrichment (6-mer frequency, TF over GST control)"

# Source: publication PMC7862700, “An all-to-all approach to the identification of sequence-specific readers for epigenetic DNA modifications on cytosine”
